NS1 function inh – qHTS Assay for Inhibitors of Influenza NS1 Protein Function. hit rate 0.4% among 270,000. Potency, µM (top dose mostly 46.1 µM), inactives show at the top dose activity, positive = more growth; calls by dose curve; further: actives are rising curves; nearly all actives have a fitted effect of over 50% in size
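OD600 was taken as the measure of yeast growth restored by compound in an NS1-expressing S. cerevisiae strain. Cells had been washed out of glucose medium and diluted 1:100 into galactose -URA medium, pH 6.0.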
SARS PLP yeast – qHTS of Yeast-based Assay for SARS-CoV PLP | S. cerevisiae expressing SARS-CoV PLpro, growth rescue | Potency, µM (titrated, usually from 32.9 µM), without a hit: top-dose activity, positive = growth rescue, hits mostly activators | hit rate 0.19% among 330,000; calls by dose curve; further: 0% is about no effect; nearly all actives have a fitted effect of over 55% in size
Pf growth 96h – Primary qHTS for delayed death inhibitors of the malarial parasite plastid, 96 hour incubation; hit rate 6.9% among 320,000; P. falciparum luciferase reporter growth, 96 h; Potency, µM (titrated, usually from 28.7 µM), for inactives: top-dose activity change, negative = inhibition, most hits filed as inhibitors; further: on the % scale 0 is the no-effect control and ±100 the full control effect
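Erythrocytes infected with luciferase-expressing P. falciparum were dispensed at 2% hematocrit and 0.05% parasitemia (final), then incubated with compounds 96 hours at 37 C in 5% CO2. Luminescence after detection reagent addition reported growth.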
HCV inh – qHTS Assay for Inhibitors of Hepatitis C Virus (HCV); AID 651820, 2012; hit rate 3.4% among 340,000; Huh7.5.1 HCVcc-Cre infection, luciferase reporter, 44 h; Potency, µM (highest dose often 41.8 µM), for inactives: at the highest dose activity change, negative = inhibition, usual class: inhibitors; further: on the % scale 0 is the no-effect control and ±100 the full control effect
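Antiviral activity was scored by luciferase reporter output from cells infected with HCVcc-Cre (~0.5 moi) in presence of compound, 44 h infection period, cells seeded 1,000/well 4 h prior.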
Pf growth 48h – Primary qHTS for delayed death inhibitors of the malarial parasite plastid, 48 hour incubation; P. falciparum luciferase growth in erythrocytes, 48 h; Potency, µM (titrated, usually from 28.7 µM), inactives show at the top dose activity change, negative = inhibition, most hits filed as inhibitors; hit rate 5.9% among 310,000; AID 504832, 2011; further: on the % scale 0 is the no-effect control and ±100 the full control effect
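Growth was read as firefly luciferase luminescence after a 48 h, 37 C, 5% CO2 exposure of compounds to reporter-bearing P. falciparum cultures (0.1% parasitemia, 2% hematocrit final) in Albumax-supplemented RPMI 1640.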
AMA1-RON2 inh – qHTS for Inhibitors of AMA1-RON; Towards Development of Antimalarial Drug Lead: Primary Screen; AlphaScreen AMA1-biotinylated RON2 peptide binding; Potency, µM (top dose mostly 58.2 µM), for the others: at the highest dose activity change, negative = inhibition, actives largely listed as inhibitors; hit rate 0.2% among 360,000; AID 720542, 2013;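 further: 0% = vehicle wells and -100% = peptide control; nearly all actives have a fitted effect of over 45% in size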
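AMA1 (3D7) with his tag at 25 nM final met compounds first, then biotinylated RON2 peptide at 25 nM; detection used donor plus acceptor beads, 10 µg/mL apiece, read by AlphaScreen after 30 min at room temperature.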
Active calls of the source: *; ? = inconclusive; . = no result given; ! = not active in a repeat; [ ] = dose if it differs, or a comment. The list is not random: actives were taken first. Their share in the collection is about 12%. Unless noted, the call rests on the fitted dose curve; in most records, active means well fitted curve in the direction sought with a large enough effect; inconclusive means small, poorly fitted or top-dose-only effect, or another doubt; inactive means no such curve, though single readings can be large; an effect the other way counts as inactive or inconclusive. Potency means the concentration at half of the fitted maximal effect.

SMILES	NS1 function inh	SARS PLP yeast	Pf growth 96h	HCV inh	Pf growth 48h	AMA1-RON2 inh
CCOC(=O)c1ccc(S(=O)(=O)N2CCN(CCc3ccncc3)CC2)cc1	.	-5%	.	-30%	.	0%
CC1(C(=O)Nc2ccc3c(c2)OCCO3)CN(S(C)(=O)=O)CC(=O)N1CCCn1ccnc1 (centres undefined)	.	.	.	.	.	-15%
CSCCC(c1nnnn1C1CCCC1)N1CCN(C/C=C/c2ccccc2)CC1 (centres undefined)	.	.	.	.	.	-22%
CN(C(=O)c1ccc(Br)o1)C1CCCCC1	-5%	0%	?	3%	41%	-12%
Cc1ccc(CNC(=O)CCS(=O)(=O)c2cc(Br)cc3c2N(C(=O)C2CC2)CC3)o1	9%	2%	12µM*	-8%	2.6µM*	-2%
CN(C)c1ccc(NC(=O)CSc2nc(N)c(C(=O)Nc3ccc(N(C)C)cc3)s2)cc1	-28%	-1%	?	10µM*	?	?
CCOC(=O)c1[nH]c(C=O)c(C(=O)OCC)c1C	-2%	13%	?	?	?	12%
CSc1nc2ccccc2c(=O)n1C1CCOC(C)(C)C1 (centres undefined)	.	-7%	68%	-16%	27%	-4%
CC(C)C(c1nnnn1Cc1ccccc1)N(CCCO)Cc1cc2cc3c(cc2[nH]c1=O)OCO3 (centres undefined)	-11%	-2%	45%	-11%	7.4µM*	33%
O=C(Nc1ccc(N2CCOCC2)cc1)c1ccc2nc(-c3ccco3)c(-c3ccco3)nc2c1	-4%	-4%	?	6%	-17%	-8%
Nc1c2c(nc3cccc(Cl)c13)N(c1ccccc1)CC2	-1%	0%	7.4µM*	-3%	17%	6%
COc1ccc(/C=C/C(=O)N2CCN(C)CC2)cc1S(=O)(=O)N1CCCCC1	6%	2%	22%	8%	-2%	9%
Nc1sc2c([n+]1CCCS(=O)(=O)[O-])CCCC2	.	2%	53%[5.75 µM]	14%	25%	15%
COc1ccc(Cl)cc1NS(=O)(=O)c1ccc2c(c1)NC(=O)CCS2	3%	0%	7.4µM*	0%	17%	1%
CC12CCC(C(=O)N(CCCCN3CCN(c4ccccn4)CC3)C1=O)C2(C)C (centres undefined)	7%	-5%	9.3µM*	-4%	?	-1%
CCOC(=O)c1ccc(N=c2sc(C(=O)OC)cc(=O)n2CCCN2CCOCC2)cc1	-61%	4%	4.7µM*!	?	?	-12%
Cc1nc(N2CCC(C)CC2)c2c(C)c(C(=O)Nc3cccc(C(F)(F)F)c3)sc2n1	.	-1%	-24%	?	?	-11%
Cc1cccc(OCC(=O)Nc2cc(S(=O)(=O)N3CCCCC3)ccc2N2CCN(C)CC2)c1	.	1%	?	?	?	-1%
Cc1nn(CC(=O)Nc2ccc(S(N)(=O)=O)cc2)c(=O)c2ccccc12	0%	0%	0%	2%	2%[0.00184 µM]	24%
CCCCn1ccnc1C(=O)c1cc(S(=O)(=O)N2CCOCC2)ccc1C	14%	-7%	-26%	11µM*	.	-3%
NC(=O)[C@H]1CC2(CC(c3cccc(NC(=O)[C@H]4CCC(=O)N4)c3)=NO2)CN1C(=O)CC(c1ccccc1)c1ccccc1 (some centres undefined)	-46%	0%	?	17%	-39%	-3%
O=c1c2c3c(sc2nc2n1CCCCC2)C(O)CCC3 (centres undefined)	0%	1%	?	1%	73%	3%
N#C/C(=C\c1c(N2CCN(Cc3ccccc3)CC2)nc2ccccn2c1=O)S(=O)(=O)c1ccccc1	-4%	-1%	?	-22%	?	-16%
C=CCn1c(SCC(=O)Nc2ccc(F)cc2F)nc2c([nH]c3ccccc32)c1=O	-12%	2%	9%	-22%	3%	4%
CCC(C)(C)C1CCC2(CC1)NC(=O)N(CC(=O)NCCc1ccc(OC)c(OC)c1)C2=O (centres undefined)	.	-8%	?	?	12µM*	-8%
SMILES	NS1 function inh	SARS PLP yeast	Pf growth 96h	HCV inh	Pf growth 48h	AMA1-RON2 inh
CC[C@@H](C(=O)[C@@H](C)[C@@H](O)[C@H](C)[C@@H]1O[C@@H]([C@@H](CC)C(=O)O)CC[C@@H]1C)[C@H]1O[C@]2(C=C[C@@H](O)[C@]3(CC[C@@](C)([C@H]4CC[C@](O)(CC)[C@H](C)O4)O3)O2)[C@H](C)C[C@@H]1C	.	.	.	0.35µM*	.	-6%
Cc1[nH]c(=O)[nH]c(=O)c1NC(=O)c1sc2nc3c(C)cccc3cc2c1N	-2%	-2%	4.7µM*	?	10%	-12%
CNC(=O)N(O)C1N(/N=C/c2cc(Br)ccc2O)C(=S)SC1(C)C (centres undefined)	-5%	-1%	4%	11µM*	0%[0.00184 µM]	63%
O=C(C1=NOC(CNc2ncc(C(F)(F)F)cc2Cl)C1)N1CCOCC1 (centres undefined)	3%	0%	6%	-28%	36%	5%
Cc1ccccc1CNC(=O)CCn1nc(C)c2c(C)n(-c3ccccc3)nc2c1=O	4%	3%	20%	-4%	-12%	1%
O=C1c2cccc3cccc(c23)C(=O)N1CCN1CCN(CC(O)COc2ccc3ccccc3c2)CC1 (centres undefined)	2%	-17%	?	11µM*	?	-12%[11.6 µM]
O=[N+]([O-])c1cc([N+](=O)[O-])c2nonc2c1Nc1ccccc1O	-49%	-9%	2.3µM*	0%	?	-9%
Cc1ccc(CN2CCC(C(=O)c3ccc(F)cc3)CC2)cc1	.	.	.	.	.	-6%
CC(C)(C)OC(=O)NCCCCCNC(=O)c1[nH]cnc1C(=O)N[C@@H](Cc1ccccc1)C(=O)OC(C)(C)C	.	-19%	.	18%	.	99%
CCOC(=O)C1=C(c2ccccc2)NC(N)=NC1c1ccc(OCc2ccc(C(=O)OC)cc2)cc1 (centres undefined)	4%	0%	7.4µM*	?	4.7µM*	-16%
CCC1CCCCN1CCCNC(=O)c1ccc2c(=O)n(CCOC)c(=O)[nH]c2c1 (centres undefined)	4%	7%	?	-1%	?	-7%
O=C(Nc1nccs1)c1ccc(S(=O)(=O)NCc2cccs2)cc1	0%	3%	.	10µM*	-19%	23%
CCOc1ccc(NC(=O)CCN2C(=S)NC(C)(C)CC2C)cc1 (centres undefined)	.	10%	78%	0%	-17%	3%
CC(OC(=O)c1ccccc1C(=O)N(C)Cc1ccccc1)C(=O)NC1(C#N)CCCCC1 (centres undefined)	.	1%	?	-19%	10µM*	-1%
CCOC(=O)N1CCN(S(=O)(=O)c2ccc(C(=O)Nc3sc4c(c3C(=O)OC)CCN(C)C4)cc2)CC1	13%	-3%	?	?	-20%	-2%
O=C(O)c1cccc(NC(=O)c2ccc(COc3ccc(Cl)cc3)cc2)c1	-12%	-3%	12%	7%	80%	-9%
CCCCNC(=O)c1onc(CS(=O)(=O)c2ccccn2)c1C(=O)NCCCC	.	5%	15µM*	0%	?	1%
O=[N+]([O-])c1ccc2c(c1)C(N1CCOCC1)/C(=C/COc1ccc(Cl)cc1Cl)O2 (centres undefined)	16%	-5%	?	?	12µM*	-19%

Bioassay records (PubChem)
